From PubChem BioAssay
Activity calls are given as the source filed them. Unless noted, the rule behind the calls is not given here.

Experiments:
[1] = anti-His antibody binders, primary screen, artefact control for SMM control protein annotation, biochemical, small-molecule microarray, 635 nm fluorescence (AID 1128); settings: anti-His Alexa647 antibody binding, higher = more signal;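 note: score merges feature fluorescence with signal-to-noise for each printed compound spot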
[2] = system: Human papillomavirus type 1a E7 protein (residues 1-88); experiment: HPV1a E7 small-molecule binders, primary screen, biochemical, small-molecule microarray, residues 1-88, 635 nm (AID 1129); settings: small-molecule microarray binding, fluorescence 635 nm; higher = more signal
[3] = molecular target: Focal adhesion kinase 1 (Homo sapiens) (UniProt Q05397); experiment: small-molecule microarray binders of FAK, primary screen, biochemical, 635/667 nm fluorescence, BSA, DTT (AID 1130); settings: PTK2 binding, 635 nm fluorescence, higher = more signal;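 note: composite of spot emission at 667 nm and signal to noise over triplicate slides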
Focal adhesion kinase 1 (Homo sapiens), sequence (Q05397 whole entry, looked up): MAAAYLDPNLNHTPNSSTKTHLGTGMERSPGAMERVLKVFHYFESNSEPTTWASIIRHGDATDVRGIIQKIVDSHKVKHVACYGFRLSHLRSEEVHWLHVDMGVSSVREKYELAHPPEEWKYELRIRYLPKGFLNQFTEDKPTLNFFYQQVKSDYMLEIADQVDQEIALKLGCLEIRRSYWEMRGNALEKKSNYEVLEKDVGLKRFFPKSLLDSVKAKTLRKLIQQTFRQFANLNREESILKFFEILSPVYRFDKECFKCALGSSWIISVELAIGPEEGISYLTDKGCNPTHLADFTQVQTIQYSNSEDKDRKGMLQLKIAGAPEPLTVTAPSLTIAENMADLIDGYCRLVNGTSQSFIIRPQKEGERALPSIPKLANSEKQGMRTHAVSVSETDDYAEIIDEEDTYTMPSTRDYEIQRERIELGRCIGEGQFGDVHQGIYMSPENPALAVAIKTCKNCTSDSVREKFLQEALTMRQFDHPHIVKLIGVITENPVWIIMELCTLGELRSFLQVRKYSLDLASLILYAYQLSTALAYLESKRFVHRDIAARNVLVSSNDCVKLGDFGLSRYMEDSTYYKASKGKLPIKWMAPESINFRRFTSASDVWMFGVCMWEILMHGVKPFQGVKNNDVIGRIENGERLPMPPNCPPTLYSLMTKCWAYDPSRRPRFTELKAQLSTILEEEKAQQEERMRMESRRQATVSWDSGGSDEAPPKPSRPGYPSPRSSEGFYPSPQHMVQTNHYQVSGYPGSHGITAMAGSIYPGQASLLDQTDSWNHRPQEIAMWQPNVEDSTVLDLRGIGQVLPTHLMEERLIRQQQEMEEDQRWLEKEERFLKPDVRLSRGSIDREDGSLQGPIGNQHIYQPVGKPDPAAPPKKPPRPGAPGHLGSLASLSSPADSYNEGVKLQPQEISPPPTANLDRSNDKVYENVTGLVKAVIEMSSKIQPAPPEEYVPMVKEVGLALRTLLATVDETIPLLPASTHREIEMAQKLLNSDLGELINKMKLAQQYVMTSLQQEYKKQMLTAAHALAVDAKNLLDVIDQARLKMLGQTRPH

[4] = system: Fibrinogen (Alexa647-labelled); experiment: fibrinogen binders on compound microarrays, profiling panel, artefact control for SMM control-protein annotation, biochemical, small-molecule microarray, 635/667 nm fluorescence (AID 1131); settings: fibrinogen-A647 binding fluorescence, higher = more signal;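 note: z-score merges 667 nm fluorescence with per-spot signal-to-noise over triplicate slides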
[5] = molecular target: Follistatin (Homo sapiens) (UniProt P19883); experiment: follistatin binders on small-molecule microarrays, primary screen, biochemical, small-molecule microarray, 635/667 nm fluorescence (AID 1132); settings: FST binding, 635 nm fluorescence, higher = more signal
Follistatin (Homo sapiens), sequence (P19883 whole entry, looked up): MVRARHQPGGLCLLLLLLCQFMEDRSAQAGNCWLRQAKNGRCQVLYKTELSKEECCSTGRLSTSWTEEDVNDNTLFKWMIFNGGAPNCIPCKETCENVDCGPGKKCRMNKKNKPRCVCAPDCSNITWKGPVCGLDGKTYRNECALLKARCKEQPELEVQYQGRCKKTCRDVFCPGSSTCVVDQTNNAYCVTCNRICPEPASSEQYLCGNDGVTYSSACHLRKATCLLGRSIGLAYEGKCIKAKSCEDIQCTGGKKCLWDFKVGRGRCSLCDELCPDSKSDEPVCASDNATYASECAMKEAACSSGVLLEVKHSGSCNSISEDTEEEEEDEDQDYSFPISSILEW

[6] = molecular target: Fibroblast growth factor 2 (Homo sapiens) (UniProt P09038); experiment: FGF2 binders on small-molecule microarrays, primary screen, biochemical, small-molecule microarray, 635/667 nm fluorescence (AID 1133); settings: small-molecule microarray binding, FGF2, fluorescence 635/667; higher = more signal
Fibroblast growth factor 2 (Homo sapiens), sequence (P09038 whole entry, looked up): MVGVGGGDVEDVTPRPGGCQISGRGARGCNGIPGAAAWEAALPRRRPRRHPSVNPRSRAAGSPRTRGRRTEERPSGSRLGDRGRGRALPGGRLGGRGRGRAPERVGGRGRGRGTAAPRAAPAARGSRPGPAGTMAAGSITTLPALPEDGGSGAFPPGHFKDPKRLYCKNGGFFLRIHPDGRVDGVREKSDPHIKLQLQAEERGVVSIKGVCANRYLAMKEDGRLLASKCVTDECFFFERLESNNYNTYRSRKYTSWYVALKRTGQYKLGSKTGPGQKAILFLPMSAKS

[7] = mitochondrial membrane potential change in A549 cells, profiling panel, cell-based, JC-1 fluorescence, basal, 24 h, 100 nL (AID 1138); settings: higher = more signal;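 note: A549 lung adenocarcinoma cells under basal conditions with no added stimulus; test concentration not given here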
[8] = system: Lefty1; experiment: Lefty1 binders on small-molecule microarrays, primary screen, biochemical, small-molecule microarray, 635/667 nm fluorescence (AID 1139); settings: small-molecule microarray binding, fluorescence 635/667; higher = more signal
[9] = system: wheat germ agglutinin (Triticum aestivum), Alexa647-labelled; experiment: wheat germ agglutinin binders on compound microarrays, profiling panel, artefact control for SMM control-protein annotation, biochemical, small-molecule microarray, 635/667 nm fluorescence (AID 1140); settings: WGA-A647 binding, 635 nm fluorescence, higher = more signal;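 note: score merges 667 nm feature emission with signal to noise over triplicate slides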
[10] = molecular target: Luciferin 4-monooxygenase (Photinus pyralis) (UniProt P08659); experiment: firefly luciferase enzyme inhibitors, primary screen, biochemical, luminescence, purified enzyme, 2006 set (AID 1141); settings: SteadyGlo luminescence, 30 min, higher = more signal, called active from +8 up or from −8 down;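 note: cell-free assay with purified firefly luciferase at 100 ng per well in PBS; test concentration not given here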
Luciferin 4-monooxygenase (Photinus pyralis), sequence (P08659 whole entry, looked up): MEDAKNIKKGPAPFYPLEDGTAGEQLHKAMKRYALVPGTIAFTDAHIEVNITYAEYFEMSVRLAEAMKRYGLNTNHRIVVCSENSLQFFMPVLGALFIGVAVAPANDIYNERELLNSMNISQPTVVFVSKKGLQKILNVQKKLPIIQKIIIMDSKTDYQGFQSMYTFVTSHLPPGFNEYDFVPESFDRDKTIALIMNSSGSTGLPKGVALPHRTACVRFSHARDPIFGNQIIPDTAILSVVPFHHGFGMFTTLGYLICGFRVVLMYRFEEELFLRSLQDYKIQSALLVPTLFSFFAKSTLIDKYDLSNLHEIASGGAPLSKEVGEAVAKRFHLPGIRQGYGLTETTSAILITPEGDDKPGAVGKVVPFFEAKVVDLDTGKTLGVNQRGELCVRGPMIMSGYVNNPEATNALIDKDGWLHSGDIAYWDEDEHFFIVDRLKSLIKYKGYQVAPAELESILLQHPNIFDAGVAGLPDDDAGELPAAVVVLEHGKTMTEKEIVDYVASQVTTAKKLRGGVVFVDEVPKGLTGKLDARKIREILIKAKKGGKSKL

[11] = system: Wnt5a (protein binding on small-molecule microarray); experiment: Wnt5a binders on small-molecule microarray, primary screen, biophysical, 635/667 nm fluorescence (AID 1142); settings: 635 nm fluorescence, higher = more signal;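 note: fluorescence read at 667 nm with signal to noise per printed feature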
[12] = cell viability in Huh7 cells, primary screen, cytotoxicity control for HCV replication inhibitor project, CellTiter-Glo luminescence, basal, 48 h (AID 1143); settings: Huh7 HCV replicon, higher = more signal, called active from +8 up or from −8 down;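 note: Huh7 hepatoma cells carrying a hepatitis C replication reporter with no stimulus; test concentration not given here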
[13] = P. aeruginosa biofilm formation inhibitors, primary screen, PAO1 strain, BacTiter-Glo luminescence, LB-PBS (AID 1144); settings: 12 h, higher = more signal
[14] = CREB reporter modulators without forskolin, primary screen, cell-based, PC12, CRE-LacZ reporter, unstimulated (AID 1145); settings: no forskolin, luminescence, 4.5 h, higher = more signal, called active from +8 up or from −8 down
[15] = CREB reporter modulators under forskolin, primary screen, cell-based, PC12, CRE-LacZ reporter, forskolin-stimulated (AID 1146); settings: luminescence, 4.5 h, higher = more signal, called active from +8 up or from −8 down;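 note: PC12 cells with 6xCRE LacZ reporter stimulated by forskolin 10 µM; beta-galactosidase reporter signal reflecting CREB driven transcription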
[16] = molecular target: Streptavidin (Streptomyces avidinii) (UniProt P22629); experiment: streptavidin binders on small-molecule microarray, primary screen, artefact control for SMM compound annotation, biophysical, 635/667 nm fluorescence (AID 1147); settings: streptavidin binding, higher = more signal;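 note: signal reflects streptavidin binding to arrayed compounds as a control protein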
Streptavidin (Streptomyces avidinii), sequence (P22629 whole entry, looked up): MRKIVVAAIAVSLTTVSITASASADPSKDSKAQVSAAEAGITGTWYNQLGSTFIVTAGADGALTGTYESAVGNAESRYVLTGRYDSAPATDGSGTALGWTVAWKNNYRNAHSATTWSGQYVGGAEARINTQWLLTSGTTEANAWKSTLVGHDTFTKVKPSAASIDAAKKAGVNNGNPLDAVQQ

[17] = small-molecule binders of probe aInhba, primary screen, biochemical, small-molecule microarray, 635/667 nm fluorescence (AID 1148); settings: higher = more signal;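 note: score merges 667nm spot fluorescence with signal-to-noise for antibody binding to printed compounds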
[18] = molecular target: Torsin-1A (Homo sapiens) (UniProt O14656); experiment: torsin A binders from cell lysate, primary screen, small-molecule microarray, wild-type, 635/667 nm (AID 1149); settings: COS7 hTOR1A-WT lysate, 635 nm fluorescence, higher = more signal
Torsin-1A (Homo sapiens), sequence (O14656 whole entry, looked up): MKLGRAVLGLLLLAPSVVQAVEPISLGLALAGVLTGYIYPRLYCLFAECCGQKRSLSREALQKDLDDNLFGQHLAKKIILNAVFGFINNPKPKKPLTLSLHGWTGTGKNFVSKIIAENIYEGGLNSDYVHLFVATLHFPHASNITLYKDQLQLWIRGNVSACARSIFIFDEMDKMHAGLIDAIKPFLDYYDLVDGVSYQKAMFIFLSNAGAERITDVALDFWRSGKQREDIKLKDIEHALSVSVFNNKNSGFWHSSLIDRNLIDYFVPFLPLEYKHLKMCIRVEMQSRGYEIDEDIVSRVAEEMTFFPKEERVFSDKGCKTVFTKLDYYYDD

[19] = molecular target: Torsin-1A (Homo sapiens) (UniProt O14656); experiment: small-molecule binders of mutant TOR1A in lysate, primary screen, cell lysate, small-molecule microarray, COS7 lysate, 635/667 nm fluorescence (AID 1150); settings: COS7 hTOR1A mutant lysate, 635 nm fluorescence, higher = more signal;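 note: score pools 667 nm emission and signal to noise measuring lysate protein binding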
[20] = system: Sonic hedgehog protein (Shh); experiment: small-molecule binders of Shh protein, primary screen, biochemical, small-molecule microarray, 635/667 nm fluorescence (AID 1151); settings: small-molecule microarray binding, 635 nm fluorescence; higher = more signal;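 note: Shh protein binding to compounds spotted on small-molecule microarray slides; score combines spot fluorescence intensity with signal-to-noise across triplicate slides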

| SMILES | composite z-score [1] | composite z-score [2] | composite z-score [3] | composite z-score [4] | composite z-score [5] | composite z-score [6] | z-score [7] | composite z-score [8] | composite z-score [9] | z-score [10] | composite z-score [11] | z-score [12] | z-score [13] | z-score [14] | z-score [15] | composite z-score [16] | composite z-score [17] | composite z-score [18] | composite z-score [19] | composite z-score [20] |
| --- | --- | --- | --- | --- | --- | --- | --- | --- | --- | --- | --- | --- | --- | --- | --- | --- | --- | --- | --- | --- |
| CC1(C)C(=O)C(c2ccccc2)=C2CN3C(=O)N(CCc4ccccc4)C(=O)C3(Cc3ccc(C(F)(F)F)cc3)C=C21 (stereo not given) | 0.478 | 1.21 | 1.32 | 0.414 | 0.376 | -0.729 | 0.37 | -0.285 | 0.57 | 1.24 (inactive) | 0.437 | -1.29 (inactive) | 0.332 (inactive) | -0.379 (inactive) | 0.866 (inactive) | 1.19 | 0.196 | -0.102 | 0.608 | -1.01 |
| [N-]=[N+]=NCc1ccccc1[C@@H]1OC(c2ccc(OCCCO)cc2)=N[C@]1(Cc1ccccc1N=[N+]=[N-])C(=O)NCCN1CCOCC1 | 1.37 | 1.25 | 0.535 | 0.983 | 1.39 | 0.893 | 2.23 | 0.54 | 0.445 | -2.82 (inactive) | 0.959 | -3.14 (inactive) | 1.07 (inactive) | 0.895 (inactive) | -1.78 (inactive) | 0.974 | 0.102 | 1.06 | 1.01 | 0.387 |
| C=CCC(OC(C)=O)[C@@H]1[C@@H](N(Cc2ccc(-c3cccc(C(F)(F)F)c3)o2)C(=O)Cc2ccc(OC)cc2)c2cc(OCCCO)ccc2N1C(=O)Cc1ccc2ccccc2c1 (stereo not given in full) | 0.083 | -1.39 | -0.368 | 0.226 | 0.131 | -0.501 | -0.451 | -0.27 | -0.0571 | 0.149 (inactive) | -0.19 | -1.58 (inactive) | -0.787 (inactive) | 0.134 (inactive) | 0.376 (inactive) | -0.679 | -0.238 | -1.96 | -1.85 | 0.0678 |
| CN1C(=O)C2C=CC(C(O)c3cc(C(F)(F)F)cc(C(F)(F)F)c3)N(NC(=O)OC(C)(C)C)C2C1=O (stereo not given) | 1.12 | 1.2 | 0.753 | 0.982 | 1.27 | -0.396 | 0.717 | 0.369 | 0.713 | 0.75 (inactive) | 0.135 | -2.4 (inactive) | 0.999 (inactive) | 0.0467 (inactive) | 0.587 (inactive) | 1.6 | 0.29 | 0.49 | 1.32 | 0.433 |
| CN1C(=O)[C@@H]2[C@@H](CC(COc3ccccc3)=C([C@H](O)CCc3ccccc3)[C@@H]2CO)C1=O | -0.203 | -0.438 | -0.147 | -0.163 | 0.009 | 0.364 | 2.02 | -0.0412 | 0.488 | -1.4 (inactive) | -0.0336 | -1.03 (inactive) | 0.272 (inactive) | 1.67 (inactive) | -1.18 (inactive) | -0.448 | -0.128 | 0.762 | 0.0706 | 0.497 |
| O=C1C2C=CC(C(O)c3ccco3)N(Nc3ccccc3)C2C(=O)N1c1ccccc1 (stereo not given) | -0.317 | 0.556 | -0.0201 | -1.58 | -0.118 | -1.21 | 1.9 | -0.907 | 0.46 | 1.06 (inactive) | -0.476 | 0.876 (inactive) | -0.497 (inactive) | 0.0467 (inactive) | 0.621 (inactive) | -0.511 | -0.0963 | -1.16 | 0.746 | -0.998 |
